Some structures have more than one record in an assay (separate samples or runs), and their calls can disagree. Active and inactive are the calls of the source. How the source made its calls: active means hit-call score of the fitted dose curve at least 0.9, where 1 is the maximum; inactive means score below 0.9.
target: Cellular tumor antigen p53 (Homo sapiens) (UniProt P04637); assay: ATG_p53_CIS: Attagene CIS-FACTORIAL HepG2 Assay for human p53 Transcription Factor (AID 2282994); conditions: HepG2 p53 cis-element reporter, Attagene mRNA; actives raise or lower the signal
Sequence (P04637 whole entry, looked up): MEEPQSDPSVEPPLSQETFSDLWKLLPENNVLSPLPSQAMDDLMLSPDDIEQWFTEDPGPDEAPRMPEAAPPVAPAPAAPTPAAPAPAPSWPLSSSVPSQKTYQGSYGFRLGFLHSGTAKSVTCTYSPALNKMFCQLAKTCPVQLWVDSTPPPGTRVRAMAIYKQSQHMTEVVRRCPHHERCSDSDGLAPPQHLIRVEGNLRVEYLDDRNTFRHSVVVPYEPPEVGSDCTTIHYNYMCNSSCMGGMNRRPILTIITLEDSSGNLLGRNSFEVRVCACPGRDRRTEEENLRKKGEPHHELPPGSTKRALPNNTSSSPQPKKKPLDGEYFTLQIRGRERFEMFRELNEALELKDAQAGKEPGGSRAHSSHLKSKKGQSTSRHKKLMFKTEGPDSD
Outline: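 HepG2, transient MRTU transfection (cis promoter elements, endogenous TFs); 24 h dosing; RNA isolation, RT-PCR, 6-FAM primer extension, HpaI digest, CE fluorescence; bidirectional fit vs DMSO.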

SMILES | AC50 | outcome
OCC(F)(F)OC(F)(F)C(F)(F)OC(F)(F)C(F)(F)OC(F)(F)CO | 29.8 µM (active) | –
O=c1[nH]c2ccccc2c(=O)o1 | – | inactive
CC(=O)c1ccc(-c2ccccc2)cc1 | – | inactive
CCCCOCCOP(=O)(OCCOCCCC)OCCOCCCC | – | inactive
c1cc2c3c(cccc3c1)CC2 | – | inactive
O=S(=O)(c1ccc(O)cc1)c1ccc(O)cc1 | – | inactive
O=S(=O)(F)C(F)(F)C(F)(F)C(F)(F)C(F)(F)C(F)(F)C(F)(F)C(F)(F)C(F)(F)F | – | inactive
N#Cc1c(-c2ccc(Cl)cc2)[nH]c(C(F)(F)F)c1Br | – | inactive
ClC(Cl)=C(c1ccc(Cl)cc1)c1ccccc1Cl | – | inactive
O=[N+]([O-])c1cc(Cl)ccc1Cl | – | inactive
Cn1[nH]nnc1=S | – | inactive
CC(=O)CCc1ccc2c(c1)OCO2 | – | inactive
CC(C)CBr | – | inactive
CC1=C(C(=O)Nc2ccccc2)S(=O)(=O)CCO1 | 58 µM (active) | –
CCN(CC)C1CCCCC1 | – | inactive
CCN(CC)c1ccccc1 | – | inactive
O=C(O)C1C(C(=O)O)C2(Cl)C(Cl)=C(Cl)C1(Cl)C2(Cl)Cl (stereo unspecified) | – | inactive
NNC(N)=S | – | inactive
CC1(C)CN=C(NN=C(/C=C/c2ccc(C(F)(F)F)cc2)/C=C/c2ccc(C(F)(F)F)cc2)NC1 | – | inactive
O=C(CBr)OCc1ccccc1 | – | inactive
C=C(C)C(=O)OCC1CO1 (stereo unspecified) | – | inactive
CNC(=O)Oc1ccc(N(C)C)c(C)c1 | – | inactive
Oc1ccccc1Br | – | inactive
COC(N)=O | – | inactive
COC(=O)C(F)(F)C(F)(F)OC(F)(C(F)(F)F)C(F)(F)OC(F)=C(F)F (stereo unspecified) | 12.7 µM (active) | inactive

Source: PubChem BioAssay (EPA / NIEHS)
